Source: PubChem BioAssay (EPA / NIEHS)
The source made the active and inactive calls. Rule for the calls: active = hit-call score of the fitted dose curve at least 0.9, where 1 is the maximum; inactive = score below 0.9.

Key:
[1] = read-out: Thrombomodulin, THBD (gene 7056); experiment: BSK_CASM3C_Thrombomodulin: BioMAP Diversity Plus: CASM3C Assay for Thrombomodulin Biomarker Activity (AID 2283051); conditions: primary human coronary artery smooth muscle cells; actives raise or lower the signal;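 note: thrombomodulin protein level measured by ELISA 24 h after dosing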
[2] = read-out: Tissue Factor, F3 (gene 2152); experiment: BSK_CASM3C_TissueFactor: BioMAP Diversity Plus: CASM3C Assay for Tissue Factor Biomarker Activity (AID 2283052); conditions: primary human coronary artery smooth muscle cells; actives raise or lower the signal;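 note: cell surface tissue factor protein level read by ELISA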
[3] = read-out: Interferon-gamma inducible Protein 10 (IP10), CXCL10 (gene 3627); experiment: BSK_hDFCGF_IP10: BioMAP Diversity Plus: hDFCGF Assay for Interferon-gamma inducible Protein 10 (IP10) Biomarker Activity (AID 2283053); conditions: primary human foreskin fibroblasts; actives raise or lower the signal
Method in brief: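 IP-10 levels, quantified by ELISA, are taken from human foreskin fibroblast cultures 24 h after chemical treatment, with DMSO serving as negative control and baseline for bidirectional analysis.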

[4] = read-out: Urokinase-type plasminogen activator receptor (uPAR), PLAUR (gene 5329); experiment: BSK_CASM3C_uPAR: BioMAP Diversity Plus: CASM3C Assay for Urokinase-type plasminogen activator receptor (uPAR) Biomarker Activity (AID 2283054); conditions: primary human coronary artery smooth muscle cells; actives raise or lower the signal;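 note: cell-surface uPAR protein level quantified by ELISA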
[5] = read-out: Vascular cell adhesion molecule 1 (VCAM1), VCAM1 (gene 7412); experiment: BSK_CASM3C_VCAM1: BioMAP Diversity Plus: CASM3C Assay for Vascular cell adhesion molecule 1 (VCAM1) Biomarker Activity (AID 2283055); conditions: primary human coronary artery smooth muscle cells; actives raise or lower the signal;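 note: VCAM-1 protein level quantified by ELISA on the cells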
[6] = read-out: Collagen III, COL3A1 (gene 1281); experiment: BSK_hDFCGF_CollagenIII: BioMAP Diversity Plus: hDFCGF Assay for Collagen III Biomarker Activity (AID 2283056); conditions: primary human foreskin fibroblasts; actives raise or lower the signal
Method in brief: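 Human foreskin primary fibroblasts were exposed to test chemicals for 24 h, after which collagen III was quantified by ELISA. Activity was fitted bidirectionally against DMSO as negative control and baseline.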

[7] = read-out: Epidermal growth factor receptor (EGFR), EGFR (gene 1956); experiment: BSK_hDFCGF_EGFR: BioMAP Diversity Plus: hDFCGF Assay for Epidermal growth factor receptor (EGFR) Biomarker Activity (AID 2283057); conditions: primary human foreskin fibroblasts; actives raise or lower the signal
Method in brief: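 Measured by ELISA: EGFR levels on primary human foreskin fibroblasts 24 h after chemical treatment, analysed relative to DMSO with bidirectional fitting.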

[8] = read-out: Interleukin-8 (IL8), CXCL8 (gene 3576); experiment: BSK_hDFCGF_IL8: BioMAP Diversity Plus: hDFCGF Assay for Interleukin-8 (IL8) Biomarker Activity (AID 2283058); conditions: primary human foreskin fibroblasts; actives raise or lower the signal
Method in brief: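 hDFCGF human dermal fibroblasts; 24 h chemical exposure; IL-8 by ELISA; bidirectional curve fit vs DMSO baseline; gain or loss of signal scored.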

[9] = BSK_hDFCGF_Proliferation: Cell Proliferation Assessment in the BioMAP Diversity Plus: hDFCGF Assay (AID 2283059); conditions: primary human foreskin fibroblasts;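 note: curves fitted for both rise and fall of signal versus DMSO baseline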
Method in brief: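 Total protein read at 560 nm after 0.1% SRB staining of TCA-fixed human skin fibroblasts, […]. Activity is fitted in both directions relative to DMSO as baseline.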

[10] = BSK_hDFCGF_SRB: Viability Assessment in the BioMAP Diversity Plus: hDFCGF Assay (AID 2283061); conditions: primary human foreskin fibroblasts;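 note: cells exposed to compound for 24 h before the read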
Method in brief: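 Human foreskin primary fibroblasts were treated with compound and assessed 24 h after dosing. Total protein was measured by sulforhodamine B staining (0.1% SRB after 10% TCA fixation, 560 nm read) as a cytotoxicity marker, with bidirectional fitting against DMSO baseline.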

[11] = read-out: TIMP metallopeptidase inhibitor 1 (TIMP1), TIMP1 (gene 7076); experiment: BSK_hDFCGF_TIMP1: BioMAP Diversity Plus: hDFCGF Assay for TIMP metallopeptidase inhibitor 1 (TIMP1) Biomarker Activity (AID 2283062); conditions: primary human foreskin fibroblasts; actives raise or lower the signal
Method in brief: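 Primary human foreskin fibroblasts in the hDFCGF system were dosed with compound for 24 h, then TIMP-1 was measured by ELISA. Activity was fitted bidirectionally relative to DMSO control; parallel SRB staining assessed cytotoxicity.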

[12] = read-out: Matrix Metallopeptidase 1 (MMP1), MMP1 (gene 4312); experiment: BSK_hDFCGF_MMP1: BioMAP Diversity Plus: hDFCGF Assay for Matrix Metallopeptidase 1 (MMP1) Biomarker Activity (AID 2283064); conditions: primary human foreskin fibroblasts; actives raise or lower the signal
Method in brief: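 Primary human foreskin fibroblasts exposed to chemicals for 24 h; MMP1 measured by ELISA. Cytotoxicity tracked by SRB staining in parallel cultures; bidirectional fit relative to DMSO.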

[13] = read-out: Vascular cell adhesion molecule 1 (VCAM1), VCAM1 (gene 7412); experiment: BSK_hDFCGF_VCAM1: BioMAP Diversity Plus: hDFCGF Assay for Vascular cell adhesion molecule 1 (VCAM1) Biomarker Activity (AID 2283065); conditions: primary human foreskin fibroblasts; actives raise or lower the signal;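 for AC50: VCAM-1 protein level quantified by ELISA after 24 h chemical exposure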
Method in brief: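 Primary human foreskin fibroblasts (hDFCGF system) were dosed with chemical and VCAM-1 was measured by ELISA 24 h later. Bidirectional curve fitting used DMSO as negative control and activity baseline.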

[14] = read-out: Plasminogen activator inhibitor-1 (PAI1), SERPINE1 (gene 5054); experiment: BSK_hDFCGF_PAI1: BioMAP Diversity Plus: hDFCGF Assay for Plasminogen activator inhibitor-1 (PAI1) Biomarker Activity (AID 2283066); conditions: primary human foreskin fibroblasts; actives raise or lower the signal
Method in brief: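 PAI-1 levels, determined by ELISA, served as the endpoint in human foreskin fibroblast cultures exposed to compound for 24 h, with DMSO as baseline.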

[15] = read-out: Intercellular Adhesion Molecule 1 (ICAM1), ICAM1 (gene 3383); experiment: BSK_KF3CT_ICAM1: BioMAP Diversity Plus: KF3CT Assay for Intercellular Adhesion Molecule 1 (ICAM1) Biomarker Activity (AID 2283067); conditions: primary human keratinocytes with fibroblasts; actives raise or lower the signal
Method in brief: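 Human keratinocyte plus foreskin fibroblast primary co-culture was exposed to chemical for 24 h. ICAM-1 was then quantified by ELISA, and the data were fit bidirectionally against DMSO as the negative control and baseline.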

[16] = read-out: Interferon-gamma inducible Protein 10 (IP10), CXCL10 (gene 3627); experiment: BSK_KF3CT_IP10: BioMAP Diversity Plus: KF3CT Assay for Interferon-gamma inducible Protein 10 (IP10) Biomarker Activity (AID 2283068); conditions: primary human keratinocytes with fibroblasts; actives raise or lower the signal
Method in brief: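 Human keratinocyte plus foreskin fibroblast primary co-culture exposed to test chemical for 24 h; IP-10 measured by ELISA. Concentration-response fitted bidirectionally against DMSO control as baseline.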

[17] = BSK_KF3CT_SRB: Viability Assessment in the BioMAP Diversity Plus: KF3CT Assay (AID 2283069); conditions: primary human keratinocytes with fibroblasts;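 note: fitted for both signal gain and loss against DMSO baseline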
Method in brief: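 Human keratinocyte and foreskin fibroblast co-culture exposed to chemical for 24 h. Total protein measured in parallel cultures by 0.1% sulforhodamine B staining after 10% TCA fixation, read at 560 nm; bidirectional fit relative to DMSO.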

[18] = read-out: Interleukin-1 alpha (IL1a), IL1A (gene 3552); experiment: BSK_KF3CT_IL1a: BioMAP Diversity Plus: KF3CT Assay for Interleukin-1 alpha (IL1a) Biomarker Activity (AID 2283070); conditions: primary human keratinocytes with fibroblasts; actives raise or lower the signal
Method in brief: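 Primary human keratinocyte plus foreskin fibroblast co-culture, dosed and measured at 24 h in 96-well plates. IL-1a level quantified by ELISA; bidirectional fit relative to DMSO.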

[19] = read-out: Macrophage colony-stimulating factor (MCSF), CSF1 (gene 1435); experiment: BSK_hDFCGF_MCSF: BioMAP Diversity Plus: hDFCGF Assay for Macrophage colony-stimulating factor (MCSF) Biomarker Activity (AID 2283060); conditions: primary human foreskin fibroblasts; actives raise or lower the signal
Method in brief: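 Human foreskin primary fibroblasts were treated with test chemical for 24 h, and M-CSF was then measured by ELISA. Data were fitted bidirectionally against DMSO as the negative control and activity baseline.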

Measured: AC50

Clc1nc(Cl)nc(Nc2ccccc2Cl)n1
active: [3] 32 µM | [9] 27.8 µM | [10] 31.7 µM | [13] 36.1 µM | [14] 27.2 µM
not listed: [19]
inactive: all other assays above

CCOc1cc(C(C)(C)C)ccc1C1COC(c2c(F)cccc2F)=N1 (configuration not stated)
inactive: [2] | [5]
active: [1] 22.8 µM | [3] 20 µM | [4] 5.08 µM | [6] 5.45 µM | [7] 11.8 µM | [8] 20.4 µM | [9] 6.95 µM | [19] 14.5 µM | [10] 19.7 µM | [11] 13.8 µM | [12] 14.3 µM | [13] 15.3 µM | [14] 12.3 µM | [15] 31.3 µM | [16] 17.3 µM | [17] 8.44 µM | [18] 11.2 µM

N#Cc1c[nH]cc1-c1cccc2c1OC(F)(F)O2
active: [1] 22.7 µM | [19] 8.88 µM | [10] 5.56 µM | [12] 5.28 µM | [13] 5.39 µM
not listed: [9]
inactive: all other assays above

N#CN=C1SCCN1Cc1ccc(Cl)nc1
inactive: all assays above

CNC(=O)Oc1cccc2ccccc12
active: [9] 13.9 µM | [19] 29.7 µM | [12] 3.91 µM | [13] 20 µM
not listed: [11]
inactive: all other assays above
